Results on 88 molecules are retold here after PubChem BioAssay AID504411 (The Scripps Research Institute Molecular Screening Center, 2011).

The whole screen tested about 340,000 compounds, of which about 200 (0.059%) were called active. The sample holds actives, similar compounds and a random draw of the others, so the mix is not that of the screen. Rule as the data show it: active = inhibition above about 34%; inactive = the rest.

This test deals with Diacylglycerol lipase-beta (Homo sapiens) (UniProt Q8NCG7). Kind of test: DAGLB lipase inhibitors, primary screen, biochemical, fluorescence, HTS (AID 504411).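 Also: 0% = enzyme with vehicle and 100% = wells lacking enzyme.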 To be noted: HEK293T DAGLB membrane lysate, EnzChek fluorogenic substrate; at 5.17 µM; stronger effect = higher value.
Chain of Diacylglycerol lipase-beta (Homo sapiens) (Q8NCG7 whole entry, looked up): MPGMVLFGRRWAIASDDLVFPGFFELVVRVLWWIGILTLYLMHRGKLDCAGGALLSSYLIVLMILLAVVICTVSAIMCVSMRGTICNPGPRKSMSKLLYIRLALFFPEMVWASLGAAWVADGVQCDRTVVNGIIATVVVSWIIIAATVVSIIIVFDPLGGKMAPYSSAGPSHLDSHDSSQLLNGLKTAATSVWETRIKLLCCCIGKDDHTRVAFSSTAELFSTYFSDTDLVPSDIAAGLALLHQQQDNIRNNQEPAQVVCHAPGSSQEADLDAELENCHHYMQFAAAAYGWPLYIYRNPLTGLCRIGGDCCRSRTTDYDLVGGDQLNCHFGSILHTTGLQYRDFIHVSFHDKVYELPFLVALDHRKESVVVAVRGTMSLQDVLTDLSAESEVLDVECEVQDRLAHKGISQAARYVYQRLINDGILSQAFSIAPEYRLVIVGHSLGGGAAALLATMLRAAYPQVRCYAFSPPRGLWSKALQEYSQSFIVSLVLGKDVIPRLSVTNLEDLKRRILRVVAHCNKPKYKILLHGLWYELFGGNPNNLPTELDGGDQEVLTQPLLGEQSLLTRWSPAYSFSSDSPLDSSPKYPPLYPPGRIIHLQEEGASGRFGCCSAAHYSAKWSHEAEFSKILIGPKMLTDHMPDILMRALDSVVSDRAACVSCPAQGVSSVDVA
With `COc1cccc(N(C(=O)CNC(=O)c2ccco2)C(C(=O)NC2CCCCC2)c2cccnc2)c1` (stereo not drawn), the inhibition (in general, the change of the read-out against control, counted positive when it falls) was -2.11% (inactive).

Regarding `CN(C(=O)CSc1nnc(C2CC2)n1C)C1CCCc2ccccc21` (stereo not drawn), the inhibition was 1.81% (inactive).

Take `Cc1nc2ccc(S(=O)(=O)N(C)CC(=O)NC(C)c3ccccc3)cc2s1` (stereo not drawn): the inhibition was 1.36% (inactive).

For the molecule `COc1ccc(CNC(=O)C(=O)N2CCC3(CC2)OCCN3S(=O)(=O)c2ccc(C)cc2)cc1`, the inhibition was -1.66% (inactive).

Regarding `COc1ccc(C(=O)OCC(=O)Nc2cc(C)on2)cc1F`, the inhibition was 1.42% (inactive).

On to `O=C(O)CC(c1ccccc1F)N1Cc2ccccc2C1=O` (stereo not drawn), for which the inhibition is 1.06% (inactive).

Turning to `Cc1ccc(Cc2c(-c3ccccc3)nc3ccc(Cl)cn23)cc1`, the inhibition was -5.98% (inactive).

`Cc1ccc(/C=N/NC(=O)C(NC(=O)c2ccccc2)c2n[nH]c(=O)c3ccccc23)cc1` (stereo not drawn): the inhibition was 34.8% (active).

Turning to `Cc1ccc(Cl)c(NC(=O)CN(C)CC(=O)Nc2ccc(F)c(F)c2F)c1Cl`, the inhibition was 2.92% (inactive).

Consider `CCCC(O)(c1ccccc1)C(c1ccccc1)c1ccccn1` (stereo not drawn), for which the inhibition is -1.16% (inactive).

In the case of `CCN(CC(=O)Nc1ccc(NC(C)=O)cc1)C(=O)CSC(=S)N1CCCC1`, the inhibition is -0.87% (inactive).

As for `C=CCNC(=S)N1CCN(CCN=Cc2c(C)[nH]n(-c3ccc([N+](=O)[O-])cc3)c2=O)CC1`, the inhibition was 1.77% (inactive).

`COC(=O)c1cccc(NS(C)(=O)=O)c1`: the inhibition was -0.97% (inactive).

For `CCOCCCNC(=O)c1cc2c(=O)n3ccccc3nc2s1`, the inhibition is 1.17% (inactive).

For `Cc1oc2cc([N+](=O)[O-])c(O)c([N+](=O)[O-])c2c1C(=O)c1ccc(Br)cc1`, the inhibition was 44% (active).

`Cc1ccc(CC(=O)N(C)CC(=O)N(CC(C)C)c2c(N)n(CC(C)C)c(=O)[nH]c2=O)cc1C`: the inhibition was 1.88% (inactive).

`O=C(Nc1cccc(Cl)c1)C1CCCN(c2cnccn2)C1` (stereo not drawn): the inhibition is -0.35% (inactive).

`O=S1(=O)CCO[C@H]2Cc3ccccc3[C@H]2N1Cc1ccccc1`: the inhibition was -1.47% (inactive).

With `CCOc1ccc(-n2cnc3c(=O)[nH]c(N)nc32)cc1`, the inhibition was 0.5% (inactive).

Turning to `CC(Sc1nncn1C)C(=O)Nc1cc(C(F)(F)F)ccc1N1CCOCC1` (stereo not drawn), the inhibition is 0.9% (inactive).

Regarding `COC(=O)c1ccccc1NS(=O)(=O)c1ccc2[nH]c(=O)[nH]c2c1`, the inhibition is -1.28% (inactive).

On to `COC(=O)CC1=NN(c2nc(C)cc(C)n2)C(=O)C1`, for which the inhibition was -2.2% (inactive).

As for `Nc1ccc(Cl)c(S(=O)(=O)Nc2ccccc2Cl)c1`, the inhibition was 2.95% (inactive).

Take `Cc1nc(NC(=O)c2ccc3c(c2)OCCO3)ccc1Br`: the inhibition was -9.56% (inactive).

Turning to `CCOC(=O)C1CN(S(=O)(=O)c2ccc(F)cc2)C1`, the inhibition is -3.17% (inactive).

For `COc1cccc(NC(=O)CN(C)CC(=O)c2c(N)n(Cc3ccccc3)c(=O)n(C)c2=O)c1`, the inhibition was 0.04% (inactive).

As to `O=c1[nH]c(=O)n(Cc2ccco2)c2c1C(C(F)(F)F)(C(F)(F)F)N=C(c1ccco1)N2`, the inhibition is -0.13% (inactive).

On to `O=c1oc2ccc(C#CC3(O)CCCCC3)cc2cc1-n1cc(-c2ccsc2)nn1`, for which the inhibition was 0.49% (inactive).

Take `COc1cccc(/C=C2\SC(=S)N(CCCC(=O)N3CCOCC3)C2=O)c1`: the inhibition was -4.26% (inactive).

Take `Cc1cc(NC(=O)Nc2c[nH]c(=O)[nH]c2=O)ccc1Br`: the inhibition was -0.76% (inactive).

In the case of `CCOc1ccc(S(=O)(=O)NCCC(=O)NCC(C)(C)N2CCOCC2)cc1`, the inhibition is 1.14% (inactive).

Regarding `O=c1[nH]c2c(c(=O)n1-c1ccccc1)CCO2`, the inhibition is 0.85% (inactive).

For the molecule `COc1ccc(C(=O)c2c(C)oc3cc([N+](=O)[O-])c(O)c([N+](=O)[O-])c23)cc1`, the inhibition is 21.1% (inactive).

For the molecule `COc1ccc(S(=O)(=O)N/N=C\c2ccc(OC)c(COc3ccc(C)cc3[N+](=O)[O-])c2)cc1`, the inhibition was -2.91% (inactive).

For `COc1ccc(/C=N/OCc2ccccc2C#N)c(OC)c1`, the inhibition was -2.91% (inactive).

As for `CCCN(CCC)S(=O)(=O)c1ccc(C(=O)N2CC3CCC(CC3)C2)cc1`, the inhibition is -8.08% (inactive).

Take `O=C(Nc1c2c(nn1-c1cccc(Cl)c1)CS(=O)(=O)C2)c1cccs1`: the inhibition was -3.19% (inactive).

For the molecule `CC(=O)c1ccc(S(=O)(=O)N2CCC(Oc3ccc(-n4cnnn4)cc3)CC2)cc1`, the inhibition is -1.2% (inactive).

Take `CC(C)c1ccc2c(c1)c(SC(C)(C)C)c(CC(C)(C)C(=O)O)n2Cc1ccc(Cl)cc1`: the inhibition is 1.23% (inactive).

Regarding `O=[N+]([O-])c1cc(S(=O)(=O)CCCN2CCOCC2)ccc1F`, the inhibition was -0.41% (inactive).

Turning to `CCOCCn1[nH]c2ccccc2c1=O`, the inhibition is -1.38% (inactive).

As for `O=C(c1ccc(=O)[nH]c1)N(Cc1ccco1)C1(C(=O)NC2CCCCC2)CCCCC1`, the inhibition was -1.49% (inactive).

`CCOC(=O)C1CSC(CC(=O)Nc2ccc(OCC)cc2)C(=O)N1` (stereo not drawn): the inhibition was 0.21% (inactive).

As for `O=C(CCc1ccc(O)cc1)NN=Cc1cc(Br)ccc1O`, the inhibition was 3.63% (inactive).

Regarding `CCC1C=C(c2ccccc2)C=CN=C1N(CC)CC` (stereo not drawn), the inhibition is -3.08% (inactive).

With `O=C(NC1CCCC1)C1CC(=O)N(c2ccc(F)cc2)C1` (stereo not drawn), the inhibition was 2.14% (inactive).

As for `O=C(COC(=O)c1ccc(O)cc1O)NC(=O)c1ccccc1`, the inhibition is 1.38% (inactive).

`COc1ccc(/C=C/CN2CCN(Cc3ccc(C)cc3)C(CCO)C2)cc1` (stereo not drawn): the inhibition was -2.8% (inactive).

With `Cc1ccccc1C(=O)N1CCC(C(=O)Nc2ccc(S(=O)(=O)N(C)C(C)C)cc2)CC1`, the inhibition was -0.44% (inactive).

As to `Cc1ccccc1C(=O)N1CCC(C(=O)Oc2ccc(C#N)cc2)CC1`, the inhibition is -0.99% (inactive).

For `CC(=O)Nc1ccc(/C(C)=N/NC(=O)CN(c2ccccc2Br)S(C)(=O)=O)cc1`, the inhibition was 1.17% (inactive).

Turning to `COc1cccc(NC(=S)NC(=O)c2c(Cl)c(C)nn2C)c1`, the inhibition is -24.9% (inactive).

`Cc1cccc(Nc2nc3c(S(=O)(=O)c4ccccc4)nnn3c3ccccc23)c1C`: the inhibition was 0.26% (inactive).

With `COc1ccc(C2=NS(=O)(=O)N(C)C(C(=O)NC(C)c3ccccc3)=C2)cc1` (stereo not drawn), the inhibition was -1.27% (inactive).

On to `CCN1CCN(CC(=O)c2cc(OC)c(OC)c(OC)c2)CC1`, for which the inhibition is -1.97% (inactive).

Consider `Cc1ccc(N2CC(C(=O)N3CCC4(CC3)CC(=O)c3ccccc3O4)CC2=O)cc1C` (stereo not drawn), for which the inhibition is -0.05% (inactive).

Turning to `C=CCn1nc(-c2ccccc2)c2c(C)onc2c1=O`, the inhibition is -0.48% (inactive).

Take `COCCCN1C(=O)C(CC(=O)NCc2cccs2)CC(C(=O)N2CCOCC2)=C1C` (stereo not drawn): the inhibition is -1.14% (inactive).

Turning to `COc1ccc(S(=O)(=O)Nc2ccc3cn[nH]c3c2)cc1[N+](=O)[O-]`, the inhibition is -1.73% (inactive).

Regarding `Cc1ccccc1OCCC(=O)Nc1c(C)n(C)n(-c2ccccc2)c1=O`, the inhibition was -2.86% (inactive).

`CCOC(=O)C1CCN(C(=O)Nc2ccc(C)c(Cl)c2)CC1`: the inhibition was 0.52% (inactive).

In the case of `Cc1sc(NC(=O)C2C3CCC(O3)C2C(=O)O)c(C(=O)OC(C)C)c1-c1ccc(Cl)cc1` (stereo not drawn), the inhibition was 6.11% (inactive).

As for `Cc1c(CCO)c(=O)[nH]n1C(=O)c1c(F)cccc1F`, the inhibition was -0.98% (inactive).

As for `CCOC(=O)c1c(NC(=O)CCCN2CCOCC2)sc2c1CC(C)(C)OC2`, the inhibition was -0.04% (inactive).

Take `NC(N)=Nc1nc2ccc(Br)cc2c(=O)[nH]1`: the inhibition was -0.46% (inactive).

In the case of `COC(=O)CN1C(C)=Nc2ccc(Br)cc2C1c1ccccc1` (stereo not drawn), the inhibition is 0.08% (inactive).

Consider `COC(=O)c1cc(N2CCNCC2)nc2ccccc12`, for which the inhibition is 1.6% (inactive).

With `Cc1oc2cc3oc(=O)ccc3cc2c1C`, the inhibition was -1.48% (inactive).

For the molecule `CCOC(=O)N1CCC(O)(c2cc(C)c(C)cc2C)CC1`, the inhibition is -4.76% (inactive).

As to `CN(C(=O)CN1C(=O)CCSc2ccc(S(=O)(=O)N3CCCC3)cc21)c1ccccc1`, the inhibition was 3.08% (inactive).

Turning to `Cc1ccnc(NC(=O)CCC(=O)N(CC(=O)NCCc2ccccc2)Cc2cccs2)c1`, the inhibition was -0.29% (inactive).

For `COc1cc(C2C(C(=O)c3sc(C)nc3C)=C(O)C(=O)N2CCN(C)C)cc(OC)c1OC` (stereo not drawn), the inhibition was 0.65% (inactive).

`COc1ccc(S(=O)(=O)/N=C2\C=C(NS(=O)(=O)c3ccccc3)C(=O)c3ccccc32)cc1`: the inhibition is 19.7% (inactive).

As to `O=C(CN1CCC(NC(=O)C2CC2)CC1)Nc1ccccc1[N+](=O)[O-]`, the inhibition was 1.28% (inactive).

Consider `O=C(Cn1ncc2c3ccccc3n(Cc3ccccc3)c2c1=O)NCCCN1CCOCC1`, for which the inhibition is -2.32% (inactive).

As to `CCCN1C(=O)C(NS(=O)(=O)c2ccc(N)cc2)(C(F)(F)F)C(C(=O)OC)=C1C` (stereo not drawn), the inhibition is 0.93% (inactive).

Turning to `CC(=O)N1CCc2ccc(N)cc21`, the inhibition is -0.55% (inactive).

For `O=C(Oc1cccc(N2C(=O)C3C4c5ccccc5C(c5ccccc54)C3C2=O)c1)c1ccco1` (stereo not drawn), the inhibition is 34.9% (active).

Turning to `O=C(NCCCN1CCOCC1)c1cnn2c(-c3ccccc3)cc(-c3ccccc3)nc12`, the inhibition is 1.48% (inactive).

Regarding `O=C1Cc2cc(S(=O)(=O)Nc3cccc(F)c3)ccc2N1`, the inhibition was 0.82% (inactive).

Consider `COCc1ccc(CN2CCC(Oc3ccc(C(=O)NCc4ccccn4)cc3)CC2)o1`, for which the inhibition was -0.42% (inactive).

On to `Cc1ccc(S(=O)(=O)N/N=C(\c2ccccc2)C2CC2)cc1`, for which the inhibition is 0.32% (inactive).

Turning to `CCOc1ccc(C(O)Cn2c(=N)n(CCN3CCCCC3)c3ccccc32)cc1` (stereo not drawn), the inhibition is -2.39% (inactive).

In the case of `Cc1ccccc1C(=O)NNC(=O)CN1C(=O)c2ccccc2C1=O`, the inhibition was 0.77% (inactive).

Consider `Cc1ccccc1CSc1nnc(Cn2c(=O)sc3ccccc32)n1C`, for which the inhibition is 0.6% (inactive).

On to `Nc1ccc(OCC(O)C[n+]2ccc(CCS(=O)(=O)[O-])cc2)cc1` (stereo not drawn), for which the inhibition was 0.26% (inactive).

With `Cc1ccnc(NC(=O)C2CCN(S(=O)(=O)c3c(C)c(C)cc(C)c3C)CC2)c1`, the inhibition is -5.56% (inactive).

For `CSCCC(=O)N1CCCC(CNC(=O)c2ccccc2Cl)C1` (stereo not drawn), the inhibition is -3.33% (inactive).
